BAZ2B inh = blocks human BAZ2B. AlphaScreen BAZ2B-H3K14Ac peptide displacement. AID 504333. hit rate 4.4% among 360,000. Potency, µM (top dose mostly 114 µM), for inactives: at the top dose activity change, negative = inhibition, usual class: inhibitors; note: potency is the fitted concentration of half-maximal effect; % is set by controls: 0 for no effect and ±100 for the full control effect; nearly all actives have a fitted effect of over 60% in size
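AlphaScreen displacement of biotin-H3(5-23)K14Ac peptide (50 nM final) from BAZ2B (50 nM final) in PBS pH 7.4, 0.01% Tween-20; complex preformed 30 min RT, then compounds (top 110 uM) 30 min RT, beads 20 min dark.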
PI5P4Ka inh = blocks human PI5P4K alpha kinase activity; P48426; PI5P4Kalpha enzyme, ADP-Glo luminescence, 60 min; active compounds read low; max response, %; hit rate 1.2% among 330,000; active = max response of -50% or lower; inconclusive = between -30% and -50%; inactive = -30% or higher; note: value at the top dose of about 77 µM; % is set by controls: 0 for no effect and ±100 for the full control effect
Target sequence (P48426 whole entry, looked up): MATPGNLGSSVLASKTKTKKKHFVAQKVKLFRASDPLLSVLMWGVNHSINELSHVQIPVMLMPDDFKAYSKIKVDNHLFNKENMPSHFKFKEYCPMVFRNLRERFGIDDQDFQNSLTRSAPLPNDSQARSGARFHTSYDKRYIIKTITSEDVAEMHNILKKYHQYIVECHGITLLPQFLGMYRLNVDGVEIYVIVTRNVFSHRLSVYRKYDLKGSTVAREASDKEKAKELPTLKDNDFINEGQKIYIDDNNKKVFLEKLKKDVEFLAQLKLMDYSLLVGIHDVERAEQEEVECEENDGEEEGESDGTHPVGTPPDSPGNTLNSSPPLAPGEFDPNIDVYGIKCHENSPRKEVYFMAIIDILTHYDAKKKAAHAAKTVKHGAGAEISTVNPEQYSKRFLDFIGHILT
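Luminescence from ADP-Glo served as readout of PI5P4Kalpha activity in a qHTS format. Reaction: enzyme, substrate, compound, ATP at 5 microM final, 60 min at RT.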
JMJD2A Tudor inh = JMJD2A Tudor domain (human) inhibition | O75164 | AlphaScreen JMJD2A-Tudor / H3K4me3 peptide binding | Potency, µM (titrated, usually from 114 µM), for inactives: top-dose activity change, negative = inhibition, usual class: inhibitors | hit rate 4.4% among 390,000 | AID 504339; note: potency is the fitted concentration of half-maximal effect; % is set by controls: 0 for no effect and ±100 for the full control effect; nearly all actives have a fitted effect of over 50% in size
HP1b chromo inh = HP1-beta chromodomain-methylated histone interaction inhibition | P83916 | AlphaScreen HP1-beta / biotin-H3K9me3 peptide binding | Potency, µM (top dose mostly 114 µM), without a hit: at the top dose activity change, negative = inhibition, hits mostly inhibitors | hit rate 0.56% among 390,000 | AID 540317; note: potency is the fitted concentration of half-maximal effect; nearly all actives have a fitted effect of over 70% in size
Target sequence (P83916 whole entry, looked up): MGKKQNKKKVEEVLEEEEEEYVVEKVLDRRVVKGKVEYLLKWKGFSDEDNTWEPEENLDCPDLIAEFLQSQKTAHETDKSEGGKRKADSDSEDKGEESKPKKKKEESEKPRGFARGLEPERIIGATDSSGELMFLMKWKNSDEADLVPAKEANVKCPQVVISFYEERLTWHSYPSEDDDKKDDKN
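AlphaScreen: HP1-beta (50 nM) preformed 30 min with biotin-H3(1-18)K9me3 peptide (50 nM) in PBS pH 7.4, 0.01% Tween-20. Compound added for 30 min at RT, then streptavidin donor/nickel chelate acceptor beads (10 ug/mL) for 30 min.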
PLK1 PBD inh = blocks phosphopeptide binding to human PLK1 polo-box domain; Plk1 PBD binding of FITC phosphopeptide, fluorescence polarization; AID 720504; Potency, µM, for inactives: max response, negative = inhibition, usual class: inhibitors; hit rate 2.8% among 360,000; P53350; note: potency is the fitted concentration of half-maximal effect; series mostly up to about 57 µM; % is set by controls: 0 for no effect and ±100 for the full control effect; nearly all actives have a fitted effect of over 65% in size
G9a inh = inhibitors of human histone lysine methyltransferase G9a; Potency, µM (doses to about 102 µM), without a hit: at the highest dose activity, negative = inhibition, actives largely listed as inhibitors; G9a H3K9 monomethylation, AlphaScreen, 2 h; hit rate 8.8% among 350,000; AID 504332; note: potency is the fitted concentration of half-maximal effect; % is set by controls: 0 for no effect and ±100 for the full control effect; nearly all actives have a fitted effect of over 75% in size
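Methyltransferase reactions run at room temperature for 2 h (20 nM enzyme, 500 nM biotin-H3K9 peptide, 20 uM SAM) after a 15 min compound preincubation; product detected by AlphaScreen beads and anti-H3K9me1 antibody.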
An asterisk follows results filed as active; ? = inconclusive; · = no result given; [ ] = dose if it differs, or a comment. Only some compounds are listed: those with a hit (about 12% of all), similar ones and a draw of the others. Unless noted, calls come from the whole dose curve; as a rule, active = well fitted curve in the direction sought with a large enough effect; inconclusive = small, poorly fitted or top-dose-only effect, or another doubt; inactive = no such curve, though single readings can be large; an effect the other way counts as inactive or inconclusive.

SMILES	BAZ2B inh	PI5P4Ka inh	JMJD2A Tudor inh	HP1b chromo inh	PLK1 PBD inh	G9a inh
O=C(NNC(=O)C(c1ccccc1)c1ccccc1)c1ccccc1O	·	1	·	·	-11%	·
COCCN(C(=O)COC(=O)CCc1ccccc1OC)c1c(N)n(Cc2ccccc2)c(=O)[nH]c1=O	-1%	3	-30%	29%	-3%	13µM*
CCOC(=O)COc1c(Br)cc(/C=C2\SC(=O)N(CC(=O)N3CCCC3)C2=O)cc1OC	-25%	-10	?	-18%	17µM*	?
N#C/C(=C(/O)CSc1ccccn1)c1nc2ccccc2s1	-16%	-24	-8%	44%	-8%	45µM*
CN(C(=O)COC(=O)CSc1cc(Cl)ccc1Cl)c1c(N)n(Cc2ccccc2)c(=O)[nH]c1=O	7%	6	-16%	3%	-11%	7.1µM*
CCN1C(=O)C2(c3ccccc31)c1c(oc3ccccc3c1=O)C(=O)N2CCOC (stereo not given)	0%	·	0%	60%	·	-6%[59 µM]
Cc1ccc(C)c(S(=O)(=O)NC2CCSC2=O)c1 (stereo not given)	0%	-1	8%	28%	1%	-2%
COc1ccc2cc(CCNC(=O)c3ccc(Br)o3)c(=O)[nH]c2c1	6%	0	-27%	13%	3%	50µM*
CCOC(=O)c1cc(-c2ccco2)nc2c1c(C)nn2CCC#N	-7%	-22	-16%	25%	-17%	11µM*
CCCN1CNc2c(c(=O)[nH]c(=S)n2CCc2ccsc2)C1	·	·	-7%	31%	·	·
CC(=O)c1ccc(-n2c(-c3cc(-c4ccco4)[nH]n3)n[nH]c2=S)cc1	?	-57*	?	-11%	-25%	?
Cc1cc(C)nc(SC2c3cccc4cccc(c34)C2NS(=O)(=O)c2ccccc2)n1 (stereo not given)	-5%	16	-21%	28%	-3%	2%
CCc1noc(C)c1C(=O)OCC(=O)N(C)c1c(N)n(Cc2ccccc2)c(=O)[nH]c1=O	10%	1	-1%	12%	-2%	50µM*
CCSc1nnc(NC(=O)c2nc(S(=O)(=O)Cc3ccc(F)cc3)ncc2Cl)s1	?	-30	2.8µM*	10%[57 µM]	?	·
CCN(CC)C(=O)c1cc2c(=O)n3cccc(C)c3nc2s1	11%	-7	7%	43%	5%	12%
COc1ccc(S(=O)(=O)Nc2ccc3c(c2)OCO3)cc1OC	-5%	-10	-23%	7%	-2%	50µM*
CCOc1ccc(N2C(=O)CC(NCCc3ccncc3)C2=O)cc1 (stereo not given)	13%	·	?	27%	-3%	3%[59 µM]
COCCNC(=O)C1CCCN(S(=O)(=O)c2ccc3c(ccn3C)c2)C1 (stereo not given)	-1%	·	4%	26%[57 µM]	·	4%[59 µM]
COC(=O)[C@@]1(Sc2ccc(C)cc2)CC(=O)N(c2ccccc2)[C@@H]1c1ccccc1	·	-1	·	·	3%	·
COc1cccc(-c2nc(CCl)cs2)c1	0%	2	19%	112%	-15%	?
COC(=O)C1(C(=O)OC)C[C@H](/C=C/c2ccccc2)N(Cc2ccccc2OC)[C@@H]1c1ccccc1	·	4	·	·	13%	·
COCCN(C(=O)COC(=O)c1ccc(Cl)nc1)c1c(N)n(Cc2ccccc2)c(=O)[nH]c1=O	1%	1	4%	15%	2%	?
O=S(=O)(N1CCN(c2nc(-c3cccs3)nc3ccccc23)CC1)C(F)(F)F	·	·	11%	38%	·	·
Cn1c(CN2CCCC2)c(C#N)c2ccccc21	-9%	1	-11%	59%	-7%	?
Cc1[nH]c2ccccc2c1/C=N/NC(=O)c1cc(C(C)(C)C)[nH]n1	71µM*	-15	-23%	-4%	-12%	·
SMILES	BAZ2B inh	PI5P4Ka inh	JMJD2A Tudor inh	HP1b chromo inh	PLK1 PBD inh	G9a inh
CC(C)(C)[C@H](NC(=O)c1ccc(N)c(Cl)c1)C(=O)N1CCC[C@H]1C(=O)N[C@H](C#N)Cc1nn[nH]n1	-38%	·	·	·	·	?
N#Cc1cnc2sc3ccccc3n2c1=N	0%	-61*	0%	38%	-12%	-10%
COc1cc(NC(=O)CSc2nnc3c4ccccc4n(C)c3n2)cc(OC)c1OC	·	·	-16%	-1%	·	·
N=C1SCC(=O)N1c1ncc(Cc2ccccc2Cl)s1	8%	-12	-16%	-3%	-9%	15%
CCC(C)NC(=O)CN(c1ccc(OC)cc1)S(=O)(=O)c1ccccc1 (stereo not given)	-2%	?	?	-15%	21µM*	11%
O=C(O)C(=O)Cc1c[nH]c2ccccc12	?	?	45µM*	?	-20%	25µM*
Cc1cc(NC(=O)CCCn2cnc([N+](=O)[O-])n2)no1	-6%	?	-20%[11.4 µM]	6%	12µM*	2%
COc1ccc(C(=O)Oc2cc(C(=S)N3CCOCC3)ccc2OC)cc1	-25%	7	?	-25%	-24%	32µM*
O=C(NCc1ccccc1)c1ccc(Br)o1	3%	0	-18%	19%	-14%	-18%
CCOc1cc(C(=O)OCC(=O)NCc2ccco2)cc(OCC)c1OCC	28µM*	?	56µM*	?	-7%	50µM*
O=C(O)C(O)Cc1c[nH]c2ccccc12 (stereo not given)	-5%	-8	-20%	12%	-12%	-13%
CC(C)Cn1c(N)c(C(=O)CSc2nc3ncc(Cl)cc3[nH]2)c(=O)n(C)c1=O	2%	7	?	23%	-14%	28µM*
CC(C)CC(CSc1ccc(Br)cc1)N1CCN(CC(C)C)CCC1=O (stereo not given)	·	·	39%	76%	·	·
CCC(CC)C(=O)Nc1ccc(C(=O)OCc2cc(=O)n3nc(C4CC4)sc3n2)cc1	-14%	·	-5%	10%	·	27%[59 µM]
C=CCNC(=S)/N=c1/ccccn1CCC	-7%	-4	-6%	22%	-22%	-9%[12.7 µM]
COc1ccccc1N1CCN(CCCNC(=O)c2cnn(-c3ccccc3)c2C2CCN(C(=O)OC(C)(C)C)CC2)CC1	1%[57.1 µM]	·	-26%	-14%	·	-9%[59 µM]
COc1ccc(C(=O)N=c2sc3cc(Cl)ccc3n2C)cc1	2%	·	-11%	29%	·	-60%[59 µM]
CC(C)(NO)/C(=N\O)c1ccccc1	40µM*	-4	13µM*	71µM*	-4%	10µM*

Screening results from PubChem.
